Measured values: PubChem BioAssay AID720591 (Broad Institute, 2013)
About 60 (5%) of roughly 1,200 compounds were called active. Inconclusive results (about 1%) are left out.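 The calls were made as follows: active = Decreasing signal and fitted IC50 at most twice the top valid tested dose; inconclusive = Bad fit or a level curve showing 30 to 70% inhibition; inactive = the rest.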 A selection follows. Entries with a potency or affinity are not part of this list.

The compounds below were run against NAD-dependent protein deacylase sirtuin-5, mitochondrial (Homo sapiens) (UniProt Q9NXA8) (assay: SIRT5 desuccinylase inhibitors, dose response, biochemical, fluorescence imaging, cherry-pick, set 5 (AID 720591)). Settings: Purified SirT5, succinyl-peptide AMC, trypsin-coupled fluorescence; series mostly up to 15 µM.
Chain of NAD-dependent protein deacylase sirtuin-5, mitochondrial (Homo sapiens) (Q9NXA8 whole entry, looked up): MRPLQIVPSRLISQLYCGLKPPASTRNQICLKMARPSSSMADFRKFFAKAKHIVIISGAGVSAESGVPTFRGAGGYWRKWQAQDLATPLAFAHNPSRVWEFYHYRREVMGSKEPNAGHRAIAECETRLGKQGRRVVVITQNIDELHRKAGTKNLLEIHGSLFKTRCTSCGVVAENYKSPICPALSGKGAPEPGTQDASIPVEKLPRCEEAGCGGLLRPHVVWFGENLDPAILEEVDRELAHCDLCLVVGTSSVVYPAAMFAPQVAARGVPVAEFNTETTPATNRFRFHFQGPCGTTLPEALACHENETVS

| SMILES | outcome |
| --- | --- |
| Oc1ccc(-c2n[nH]c(C(F)(F)F)c2-c2ccccc2)c(O)c1 | inactive |
| COc1ccccc1-c1cc(C(=O)NC(C)C)no1 | inactive |
| CC1c2nc3ccccc3n2C(CC(=O)NC2CC2)C(=O)N1Cc1ccccc1 (configuration not stated) | inactive |
| Cc1ccc(Cn2c(N3CCN(C)CC3)nc3c2c(=O)[nH]c(=O)n3C)cc1 | inactive |
| Cn1c(=O)[nH]c(=O)c2c1nc(N1CCNCC1)n2Cc1ccccc1 | inactive |
| Oc1ccc(-c2nccc(-c3ccc(Cl)cc3Cl)n2)cc1 | inactive |
| Cc1ccc(-c2nc3c(Cl)cc(C(F)(F)F)cn3c2Cc2cccc(F)c2)cc1 | inactive |
| CC(=O)c1cccc(NC(=O)CCS(=O)(=O)c2ccc(Br)s2)c1 | inactive |
| O=C(Nc1ccc2c(c1)OCCO2)C(c1ccnc2ccccc12)N1CCN(c2ccc(F)cc2)CC1 (configuration not stated) | inactive |
| C=CC[C@H](CC(=O)N(CCO)Cc1ccccc1)C(=O)N[C@@H](COC(=O)[C@H](CC=C)CC(=O)OC(C)(C)C)Cc1c[nH]c2ccccc12 | inactive |
| CSc1nc(N)nc2c1ncn2CC(=O)NCC1CCCO1 (configuration not stated) | inactive |
| O=C(NCc1ccc(F)cc1)C1CC(=O)N(C2CCCCC2)C1 (configuration not stated) | inactive |
| Cc1cc(C)c(NC(=O)CN(C)C(=O)CNC(=O)c2cccs2)c(C)c1 | inactive |
| O=C(Nc1ccccc1Cl)c1cccs1 | inactive |
| COc1ccccc1CCNS(=O)(=O)c1cc2c3c(c1)C(C)C(=O)N3CCC2 (configuration not stated) | inactive |
| COc1ccc(Nc2oc(-c3ccco3)nc2S(=O)(=O)c2ccc(F)cc2)cc1 | inactive |
| Cc1nn(CC(=O)N(C)C)c(=O)c2ccccc12 | inactive |
| Cc1ccc(S(=O)(=O)c2nc(Cc3ccccc3)oc2N2CCOCC2)cc1 | inactive |
| Cc1ccc(C(C(=O)NC(C)(C)C)N(C(=O)CCC(=O)Nc2ccccn2)c2ccccc2F)cc1 (configuration not stated) | inactive |
| CO/N=C(\C(=O)N[C@@H]1C(=O)N2C(C(=O)O)=C(COC(C)=O)CS[C@H]12)c1csc(N)n1 (stereo in doubt) | inactive |
| Cc1ccc(-c2ccc(=O)n(CC(=O)Nc3ccc4c(c3)OCCO4)n2)cc1 | inactive |
| COc1ccc(N2CCN(C(=O)CN(C)S(=O)(=O)c3cc(C)ccc3OC)CC2)cc1 | inactive |
| N[C@@H](CO)c1nnc([C@H](Cc2ccc(O)cc2)NC(=O)C2CCNCC2)o1 | inactive |
| O=S(=O)(CCc1ccncc1)c1ccc(Cl)cc1 | inactive |

| SMILES | outcome |
| --- | --- |
| NCC(O)CN(c1ccccc1)c1ccccc1 (configuration not stated) | inactive |
| O=C(c1cccc(F)c1)N1CCCC(C(=O)N2CCCCCC2)C1 (configuration not stated) | inactive |
| O=C(c1cccc(F)c1)N1CCCC(C(=O)N2CCCCC2)C1 (configuration not stated) | inactive |
| CC(=O)Nc1ccc(S(=O)(=O)Nc2ccc(-n3cnnn3)cc2)cc1 | inactive |
| O=C(Nc1ccc(F)cc1)C1CC(=O)n2ncnc2N1 (configuration not stated) | inactive |
| C[C@H](CO)N1C[C@H](C)[C@@H](CN(C)Cc2ccccn2)Oc2ncc(Br)cc2C1=O | inactive |
| Cc1csc(NC(=O)CSc2sc3c(O)cc(=O)[nH]c3c2C#N)n1 | inactive |
| N#Cc1c(SCC(=O)Nc2nccs2)sc2c(O)cc(=O)[nH]c12 | inactive |
| CC(=O)N1N=C(N)SC12CCCC2 | inactive |
| C[C@H]1CN([C@@H](C)CO)C(=O)c2cc(Br)cnc2O[C@H]1CN(C)C(=O)c1ccccn1 | inactive |
| C[C@@H]1CN([C@H](C)CO)C(=O)CCCn2nncc2CO[C@H]1CN(C)C(=O)Nc1cccc2ccccc12 | inactive |
| CC(C)NC(=O)N(C)C[C@@H]1OCc2cnnn2CCCC(=O)N([C@@H](C)CO)C[C@H]1C | inactive |
| Cc1ccnc(NS(=O)(=O)c2ccc(NC(=O)Cc3ccc(F)cc3)cc2)n1 | inactive |
| Cc1noc(C)c1COc1ccc(C(=O)N2CCN(S(=O)(=O)c3cccc(F)c3)CC2)cc1 | inactive |
| COc1ccc(NC(=O)CN(c2ccc(Cl)cc2)S(C)(=O)=O)cc1OC | inactive |
| O=C(COC(=O)CC1CC2CCC1C2)NCc1ccccc1 (configuration not stated) | inactive |
| O=C(COC(=O)CC1CC2CCC1C2)Nc1ccc(F)cc1 (configuration not stated) | inactive |
| COc1ccccc1OCCSc1nc2ccccc2n1CC(O)CO (configuration not stated) | inactive |
| COc1cc(C(=O)NCCCc2nc3ccccc3n2Cc2cc(C)ccc2C)cc(OC)c1OC | inactive |
| c1ccc(CCc2nc(-c3ccc(-n4cccc4)cc3)no2)cc1 | inactive |
| Cc1ccc(-c2noc(CN(C)C(=O)c3ccc(Br)o3)n2)cc1 | inactive |
| Cc1ccc(CNC(=O)C2CCCN(S(=O)(=O)N3CC(C)CC(C)C3)C2)cc1 (configuration not stated) | inactive |
| O=C(COc1ccccc1)Nc1ncn[nH]1 | inactive |
| COc1cc(C)c(CN2CCN(CC(=O)Nc3ccccc3C(=O)NC3CC3)CC2)cc1OC | inactive |

| SMILES | outcome |
| --- | --- |
| O=C1CCC(C(=O)N2CCCCCC2)CN1Cc1cccc(C(F)(F)F)c1 (configuration not stated) | inactive |
| CCOC(=O)c1c(C)[nH]c(C)c1C(=O)COC(=O)c1cccc(C)c1O | inactive |
| CCOC(=O)c1c(C)[nH]c(C)c1C(=O)COC(=O)c1cc2ccccc2cc1O | inactive |
| CCOc1ccc(CCNC(=O)Cn2nc(C)c3c(C)n(-c4ccccc4)nc3c2=O)cc1 | inactive |
| COC(=O)[C@]12CCCCC=C1N(Cc1cccc3ccccc13)C(=O)[C@H](CC(=O)NCC1CCCCC1)C2 | inactive |
| CC1=C(C(=O)N2CCOCC2)CC(CC(=O)NCC2CCCCC2)C(=O)N1CCC1=CCCCC1 (configuration not stated) | inactive |
| NC(=O)c1ccc(NC(=O)CCCc2nc(-c3ccccc3Cl)no2)cc1 | inactive |
| Cc1ccc2c(c1)CO[C@@]21O[C@H](CCO)C[C@H](O)[C@H]1O | inactive |
| Cc1cccc(NC(=O)C2CCN(C(=O)c3ccco3)CC2)c1C | inactive |
| Cc1ccc(NC(=O)C2CCN(C(=O)c3ccco3)CC2)cc1 | inactive |
| CC(C)CCN1CCN(Cc2cnc(N3CCCC3)s2)CC1CCO (configuration not stated) | inactive |
| O=C(Cc1cccs1)N1CCN(S(=O)(=O)c2ccc(Cl)c(C(F)(F)F)c2)CC1 | inactive |
| C/C(N)=C(/C#N)C(=O)CSc1nnc(Nc2ccccc2)s1 | inactive |
| Cc1ccc(OCCSc2nc3ccccc3n2CCC(=O)O)cc1 | inactive |
| CCSc1nnc(NC(=O)Cc2ccc(OC)cc2)s1 | inactive |
| CCc1ccc(S(=O)(=O)c2ccc(-n3nc(C)cc3N)cc2)cc1 | inactive |
| c1ccc(CCn2nnc3ccccc32)cc1 | inactive |
| CCOC(=O)c1c(-c2ccc(C)cc2)csc1NC(=O)CCN1CC(C)OC(C)C1 (configuration not stated) | inactive |
| CC1C(=O)N2CCCc3cc(S(=O)(=O)N4CCCCC4)cc1c32 (configuration not stated) | inactive |
| CCCNC(=O)CC1C(=O)N(Cc2ccccc2)C(C)c2nc3ccccc3n21 (configuration not stated) | inactive |
| CCCCNC(=O)CC1C(=O)N(Cc2ccccc2)C(C)c2nc3ccccc3n21 (configuration not stated) | inactive |
| CCCCCCN1CCN(C2CN(C3CCCCC3)S(=O)(=O)C2)CC1 (configuration not stated) | inactive |
| CCN(c1ccccc1)S(=O)(=O)c1nnc(NC(=O)C(C)(C)C)s1 | inactive |
| COc1ccc(C(CNC(=O)c2cccc(S(=O)(=O)N3CCCCC3)c2)N2CCCC2)cc1 (configuration not stated) | inactive |
